Percent activity (GTP binding) data for 97 compounds are collected here from PubChem BioAssay AID764 (NMMLSC, 2007).

Hit rate of the full screen: of about 190,000 compounds, about 220 (0.12%) were called active. About 2% were inconclusive and are not listed. What follows is part of a selection rich in actives, with near analogues and random picks from the rest. Values without a mark were called inactive.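 The calls were made as follows: active = GTP binding at least 20 percentage points away from the 100% baseline, in either direction, so actives lie on both sides; inconclusive = Compound likely fluorescent itself, or too few beads counted; inactive = the rest.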

For the assay, the target named is Ras-related C3 botulinum toxin substrate 1 (Homo sapiens) (UniProt P63000). The assay is described as follows: GTP binding modulators of activated mutant Rac1, primary screen, biochemical, bead-based flow cytometry, multiplex, fluorescent GTP (AID 764). Conditions: GST-Rac1 activated beads, at 10 µM, actives lie on both sides, 100% means binding = to untreated wells. (A flow cytometer gives signals particle by particle.)
With `CCOC(=O)c1[nH]cnc1C(=O)Nc1ccccc1C`, the percent activity (GTP binding) is 95%.

Turning to `Cn1c(SCC(=O)NC2CCCCC2)nnc1-c1ccc(N)cc1`, the percent activity (GTP binding) is 96%.

`NC(=O)C1CCN(C(=O)COc2cccc3cccnc23)CC1`: the percent activity (GTP binding) is 95%.

Take `O=C(CC1CCCCC1)NCc1ccco1`: the percent activity (GTP binding) is 92%.

With `CCN(CC)CCNC(=O)c1ccc(NC(=O)c2c(F)cccc2Cl)cc1`, the percent activity (GTP binding) is 99%.

As for `CCOC(=O)C1CCN(C(=O)C2(NC(=O)Nc3cccc(F)c3)CCCCC2)CC1`, the percent activity (GTP binding) was 97%.

With `COC(=O)CN1C(=O)N/C(=C/c2ccc(OC)c(C)c2OC)C1=O`, the percent activity (GTP binding) was 96%.

As to `COc1ccc(/C=C/CN2CCCC(C(=O)c3cc(F)ccc3F)C2)cc1` (configuration not stated), the percent activity (GTP binding) is 96%.

Turning to `Cc1nc2cc(NCc3cccs3)ccc2n1C`, the percent activity (GTP binding) is 97%.

As to `COc1ccc(C2=NN(C(=O)CCC(=O)O)C(c3cccs3)C2)cc1OC` (configuration not stated), the percent activity (GTP binding) is 96%.

In the case of `COc1ccc(N2CCN(C(=O)CCSCc3ccccc3F)CC2)cc1`, the percent activity (GTP binding) is 92%.

In the case of `Cc1cccc2c1N(CCOc1ccccc1)C(=O)C2=O`, the percent activity (GTP binding) was 98%.

As for `O=C(CP(=O)(c1ccccc1)c1ccccc1)N1CCOCC1`, the percent activity (GTP binding) is 92%.

In the case of `COc1ccc(NC(=O)c2c(SC)nsc2SC)cc1`, the percent activity (GTP binding) was 100%.

Regarding `Cc1ccc(Nc2c(F)c(F)c(F)c(F)c2C(=O)O)c(C)c1`, the percent activity (GTP binding) is 139% [activator] (active).

`CN(C)C(CNC(=O)c1cccc(C#N)c1)c1ccco1` (configuration not stated): the percent activity (GTP binding) was 97%.

Turning to `COc1cccc(Cn2cnc3c([N+](=O)[O-])c(C)c(C)cc32)c1`, the percent activity (GTP binding) was 96%.

For `CCC(C)N(C(=O)COC(=O)C1C(C(=O)OC)=C(C)NC(C)=C1C(=O)OC)C1CCS(=O)(=O)C1` (configuration not stated), the percent activity (GTP binding) was 95%.

For the compound `CCOc1ccc(N2C(=O)Nc3ccccc3C2(O)C(=O)NCc2ccco2)cc1` (configuration not stated), the percent activity (GTP binding) was 99%.

`Cc1cc(C(=O)Cn2cnc3cc([N+](=O)[O-])ccc3c2=O)c(C)n1CC1CCCO1` (configuration not stated): the percent activity (GTP binding) is 90%.

As to `O=C(C1CC1)N1N=C2CCCCC2C1(O)C(F)(F)F` (configuration not stated), the percent activity (GTP binding) was 96%.

On to `O=C(CN1CCN(C/C=C/c2ccccc2)CC1)Nc1ccc(F)cc1F`, for which the percent activity (GTP binding) was 93%.

On to `CCN(CCn1cccn1)C(=O)CC1C(=O)NCCN1Cc1cccc(OC)c1OC` (configuration not stated), for which the percent activity (GTP binding) is 93%.

In the case of `Cc1ncc([N+](=O)[O-])n1CCOC(=O)c1ccc(Br)cc1`, the percent activity (GTP binding) is 91%.

On to `CNC(=O)COc1ccc(S(=O)(=O)Nc2ccccc2)cc1`, for which the percent activity (GTP binding) is 98%.

For `Cc1[nH]c2ccccc2c1/C=C(/C#N)C(=O)NC(C)C`, the percent activity (GTP binding) is 95%.

Take `CCOP(=O)(OCC)C(Nc1ccc([N+](=O)[O-])cc1)c1ccc(Cl)cc1` (configuration not stated): the percent activity (GTP binding) was 92%.

For the compound `COc1cccc(OC)c1C(=O)NC(=S)Nc1ccc(N2CCOCC2)c(Cl)c1`, the percent activity (GTP binding) is 95%.

Consider `COc1ccc(N(CC(=O)Nc2ccc(C)cc2C)S(=O)(=O)c2ccccc2[N+](=O)[O-])c(OC)c1`, for which the percent activity (GTP binding) was 93%.

As for `O=C(CN1CCSCC1)N/N=C/c1ccc(Cl)cc1`, the percent activity (GTP binding) was 95%.

Regarding `CC1Cc2ccccc2N1S(=O)(=O)c1c(N)n(C)c(=O)n(C)c1=O` (configuration not stated), the percent activity (GTP binding) was 102%.

On to `CCN(C(=O)Cc1nc(N)n[nH]1)C1(C(=O)Nc2ccccc2)CCCCC1`, for which the percent activity (GTP binding) was 97%.

With `COc1cc2sc(C)nc2cc1C`, the percent activity (GTP binding) was 95%.

Consider `Cc1ccc(C(=O)Nc2cccc3ncccc23)cc1[N+](=O)[O-]`, for which the percent activity (GTP binding) was 94%.

On to `CC1(C)OC(=O)C(=CSc2ccc(C(C)(C)C)cc2)C(=O)O1`, for which the percent activity (GTP binding) was 96%.

For `C/C(=N/N1CCN(Cc2cccc3ccccc23)CC1)c1cccnc1`, the percent activity (GTP binding) is 95%.

For `CCOc1ccc(CCN2C(=O)c3cccnc3C2=O)cc1OCC`, the percent activity (GTP binding) was 97%.

For the compound `CC(CC(=O)C1C(C)C=CCC1(C)C)NNC(N)=O` (configuration not stated), the percent activity (GTP binding) is 95%.

Regarding `Cc1cc(C)c(C#N)c(N2CCC(C(N)=O)CC2)n1`, the percent activity (GTP binding) is 98%.

Regarding `O=C(Nc1ccc2c(c1)C(=O)OC2)Nc1cccc2ccccc12`, the percent activity (GTP binding) is 96%.

As for `O=C(O)c1cccc(NC(=O)c2cc(-c3cccc(Cl)c3)nc3ccccc23)c1`, the percent activity (GTP binding) is 93%.

Regarding `CN(C)c1ccc2c(=O)[nH][nH]c(=O)c2c1`, the percent activity (GTP binding) was 99%.

In the case of `CC(=O)Nc1ccc(Sc2ccccc2C(=O)N2CCCC2)cn1`, the percent activity (GTP binding) is 98%.

Consider `Cc1c(Cl)c([N+](=O)[O-])nn1CC(=O)NCC1CCCO1` (configuration not stated), for which the percent activity (GTP binding) was 96%.

As for `COc1cc(/C=C/C(=O)OCC(=O)NC(=O)NCc2ccccc2)ccc1OCC#N`, the percent activity (GTP binding) was 90%.

For the compound `CCC(C)(C)NC(=O)C(c1ccccn1)N(C(=O)c1csnn1)c1ccccc1` (configuration not stated), the percent activity (GTP binding) was 96%.

For the compound `Cc1cc(N2CCOCC2)nc2ccc(NC(=S)N3CCN(Cc4ccccc4)CC3)cc12`, the percent activity (GTP binding) was 96%.

For the compound `COc1ccc(C2C(C#N)=C(N)N(c3ncn[nH]3)C3=C2C(=O)CCC3)cc1` (configuration not stated), the percent activity (GTP binding) was 96%.

For the compound `CC[n+]1c(C)n(-c2ccccc2)c2ccc(NC(C)=O)cc21`, the percent activity (GTP binding) is 96%.

Take `Cc1ccc(CSCC(N)C(=O)O)cc1` (configuration not stated): the percent activity (GTP binding) was 97%.

With `COC(=O)NNC1=CC(=O)CC(C)(C)C1`, the percent activity (GTP binding) is 97%.

Turning to `Cc1cc(C(=O)CC#N)c(C)n1-c1c(C)n(C)n(-c2ccccc2)c1=O`, the percent activity (GTP binding) is 96%.

Turning to `CCOC(=O)c1c(C)[nH]c(C2=NNC(=NC(C)COC)SC2)c1C` (configuration not stated), the percent activity (GTP binding) is 97%.

In the case of `CSc1ncnc2sc(C)c(C)c12`, the percent activity (GTP binding) was 93%.

`CCn1c(CNC(=O)c2ccco2)nnc1SCC(=O)Nc1cccc(F)c1`: the percent activity (GTP binding) is 98%.

Take `CCOC(=O)/C(=N\Nc1ccccc1[N+](=O)[O-])c1csc(Nc2ccccc2)n1`: the percent activity (GTP binding) was 91%.

Take `CCOc1cc(NC(=S)NCCCN(C)C)c(OCC)cc1NC(=O)C1CC1`: the percent activity (GTP binding) is 95%.

`CN(C)S(=O)(=O)c1ccc2oc(SCC(=O)Nc3ccccc3F)nc2c1`: the percent activity (GTP binding) was 95%.

On to `COc1cccc(/C=C2\SC(=N)N(c3ccc(F)cc3)C2=O)c1`, for which the percent activity (GTP binding) is 93%.

Regarding `O=C1c2ccccc2C(=O)N1CCC(O)C[N+](=O)[O-]` (configuration not stated), the percent activity (GTP binding) was 98%.

In the case of `CN(C)C(=O)c1cccn(Cc2cccc(C(F)(F)F)c2)c1=O`, the percent activity (GTP binding) is 94%.

For the compound `Cn1cc(CN2CCCC(CO)C2)c(-c2ccc(Oc3ccccc3)cc2)n1` (configuration not stated), the percent activity (GTP binding) is 94%.

Consider `C/C(N)=C(/C#N)C(=O)COC(=O)C1CCN(C(=O)c2ccc(Cl)cc2)CC1`, for which the percent activity (GTP binding) was 97%.

As to `COc1ccc(NS(=O)(=O)c2cc(NC(=O)C3CCCCC3)ccc2N2CCOCC2)cc1`, the percent activity (GTP binding) was 96%.

`COc1ccc(N2C(=O)CC(Nc3ccc(F)cc3)C2=O)c([N+](=O)[O-])c1` (configuration not stated): the percent activity (GTP binding) is 93%.

Regarding `COc1cc(/C=C/C2=CC(C)(C)NC(=S)N2)cc(OC)c1OC`, the percent activity (GTP binding) is 94%.

For the compound `CCOc1ccc(C(CC(=O)O)n2cnnn2)cc1OC` (configuration not stated), the percent activity (GTP binding) was 91%.

As to `CC(C)N(Cc1nc(-c2ccc3c(c2)OCO3)no1)CC1CCC(=O)N1` (configuration not stated), the percent activity (GTP binding) is 98%.

Take `Cc1ccc(SC(CC(=O)c2ccc(C(C)(C)C)cc2)C(=O)O)cc1` (configuration not stated): the percent activity (GTP binding) is 74% (active).

On to `Cc1nn(CC2CC2)c(=O)n1N(C)c1ncc(C(F)(F)F)cc1Cl`, for which the percent activity (GTP binding) is 96%.

Regarding `CC(C(=O)NCC1CCCCC1)N(C)Cc1cccc(Cl)c1` (configuration not stated), the percent activity (GTP binding) is 95%.

As for `C/C(CC(=O)Nc1ccc(C)cc1C)=N\NC(=O)C(C)C`, the percent activity (GTP binding) is 98%.

For `Cc1ccc(CN2CCN(Cc3cccc(C)n3)CC2CCO)cc1` (configuration not stated), the percent activity (GTP binding) is 94%.

Regarding `CCC(=O)N1c2ccccc2NC2=C(C(=O)CCC2)C1c1ccco1` (configuration not stated), the percent activity (GTP binding) is 98%.

Take `Cn1cnnc1SCC(=O)NNC(=O)COc1ccc(Br)cc1`: the percent activity (GTP binding) was 98%.

In the case of `O=S(=O)(NCCc1ccc(F)cc1)c1cccc2cccnc12`, the percent activity (GTP binding) is 96%.

In the case of `O=C(Nc1ccc(N2CCOCC2)cc1)c1ccc(-c2ccccc2[N+](=O)[O-])o1`, the percent activity (GTP binding) is 93%.

As to `CCOc1cc(/C=N/NC(=O)c2ccc(CSc3nncn3C)cc2)ccc1OCC(=O)N1CCOCC1`, the percent activity (GTP binding) is 93%.

In the case of `Cc1ccc(NC(=O)C(=O)NCc2ccco2)c(C)c1`, the percent activity (GTP binding) is 98%.

For `COc1cccc(CNC(=O)CCC2CCCN(C(=O)c3ccoc3C)C2)c1` (configuration not stated), the percent activity (GTP binding) is 95%.

Regarding `CCC(=O)Nc1ccc(Nc2nc(Cl)nc(Nc3ccc(NC(=O)CC)cc3)n2)cc1`, the percent activity (GTP binding) was 94%.

`O=C(c1ccc2ccccc2n1)N1CCN(c2ccccc2Cl)CC1`: the percent activity (GTP binding) is 95%.

Consider `CCc1ccc(N2CC(O)=C(c3nc4ccccc4c(=O)[nH]3)C2=N)cc1`, for which the percent activity (GTP binding) is 94%.

Regarding `Cn1cc(Cl)c(C(=O)NNC(=S)Nc2cccc(Cl)c2)n1`, the percent activity (GTP binding) is 91%.

`CC(C)(C)NC(=O)NC(=O)COC(=O)C1(C)CC1(Cl)Cl` (configuration not stated): the percent activity (GTP binding) was 97%.

On to `C1CC1Cc1noc(CN2CCN(CC3CC3)CC2)n1`, for which the percent activity (GTP binding) is 94%.

With `COc1ccc(S(=O)(=O)N2CCN(C(=O)c3cc(C)oc3C)CC2)cc1`, the percent activity (GTP binding) was 97%.

As for `CCN1CCc2nc(NC(=O)c3cc(F)c(F)cc3Cl)sc2C1`, the percent activity (GTP binding) was 95%.

Turning to `Brc1cc(/C=N/n2cnnc2)oc1Br`, the percent activity (GTP binding) was 100%.

Take `N=C1C(c2nc3ccccc3s2)=C(O)CN1NC(=O)c1ccc([N+](=O)[O-])cc1`: the percent activity (GTP binding) was 84%.

In the case of `CN(C)N(C)C(=O)C(O)(c1ccccc1)c1ccccc1`, the percent activity (GTP binding) was 96%.

On to `CCOC(=O)CNC(=O)/C(=C\c1ccc(F)cc1)NC(=O)c1ccccc1`, for which the percent activity (GTP binding) was 95%.

As for `S=C(Nc1ccc(Br)cc1Cl)N1CCC2(CC1)OCCO2`, the percent activity (GTP binding) was 98%.

As for `CC(=O)c1ccc(NC(=S)N(Cc2ccccc2)C(C)C2CC2)cc1` (configuration not stated), the percent activity (GTP binding) was 93%.

For the compound `Cc1cc(C(=O)NNC(=O)c2cccc(S(=O)(=O)N3CCOCC3)c2)c2ccccc2n1`, the percent activity (GTP binding) was 93%.

For `Cc1ccc(SC(C)C(=O)NCc2ccc(F)cc2)cc1` (configuration not stated), the percent activity (GTP binding) was 94%.

In the case of `CC(=O)C1C(c2ccc(Cl)cc2)c2c(n[nH]c2C)CC1(C)O` (configuration not stated), the percent activity (GTP binding) is 97%.
